Test results reported in PubChem BioAssay (NCATS).
Values joined by “and” are separate entries in the source; they are usually repeats but may differ in a detail not shown here. Equal values may be shown once. Inconclusive results are not listed. Active and inactive are the calls of the source. Calls come from the whole dose curve; as a rule, active = well fitted curve in the direction sought with a large enough effect; inconclusive = small, poorly fitted or top-dose-only effect, or another doubt; inactive = no such curve, though single readings can be large; an effect the other way counts as inactive or inconclusive.

Columns and labels:
CRL-7250 = normal cell line; test: Cytotoxic Profiling of Annotated Libraries Using Quantitative High-Throughput Screening (AID 1296008); details: Five cell lines viability, CellTiter-Glo ATP luminescence, 48-72 h; max response: hits give low values; note: nearly all actives have a fitted effect of over 60% in size; for max response: % is set by controls: 0 for no effect and ±100 for the full control effect
Method in brief: (§1)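 Cells exposed to compounds for 48 or 72 hr at 37 degrees Celsius. Viability read as ATP-coupled luminescence with CellTiter-Glo after 10 min at room temperature.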

HEK293 = test: as above; details: Five cell lines viability, CellTiter-Glo ATP luminescence, 48-72 h; max response: hits give low values
Method in brief: as §1

HaCat [1] = test: as above; details: Five cell lines viability, CellTiter-Glo ATP luminescence, 48-72 h; max response: hits give low values
Method in brief: as §1

KB-3-1 = test: as above; details: Five cell lines viability, CellTiter-Glo ATP luminescence, 48-72 h; max response: hits give low values
Method in brief: as §1

NIH3T3 [2] = test: as above; details: Five cell lines viability, CellTiter-Glo ATP luminescence, 48-72 h; max response: hits give low values
Method in brief: as §1

HACAT [3] = test: qHTS assay to identify novel small-molecules to repurpose for Merkel cell carcinoma treatment (AID 1296009); details: MCC and control cell lines, CellTiter-Glo viability, 72 h; at 44.8 µM (top of the series) unless noted; note: nearly all actives have a fitted effect of over 60% in size
Method in brief: (§2)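 Dose-response viability screen; 72 hr exposure at 37 degree celsius; CellTiter-Glo added, 10 min room temperature, luminescence read; RLUs scaled between no-cell and DMSO wells.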

MCC-13 = test: as above; details: MCC and control cell lines, CellTiter-Glo viability, 72 h; series mostly up to 46 µM
Method in brief: as §2

MCC-26 = test: as above; details: MCC and control cell lines, CellTiter-Glo viability, 72 h; series mostly up to 46 µM
Method in brief: as §2

MKL-1 = test: as above; details: MCC and control cell lines, CellTiter-Glo viability, 72 h; series mostly up to 46 µM
Method in brief: as §2

MKL-2 = test: as above; details: MCC and control cell lines, CellTiter-Glo viability, 72 h; series mostly up to 46 µM
Method in brief: as §2

UISO = test: as above; details: MCC and control cell lines, CellTiter-Glo viability, 72 h; series mostly up to 46 µM
Method in brief: as §2

WaGa = test: as above; details: MCC and control cell lines, CellTiter-Glo viability, 72 h; series mostly up to 46 µM
Method in brief: as §2

C33A = test: Primary qHTS to identify gynecologic anti-cancer compounds using libraries of approved drugs and bioactive compounds (AID 1345084); details: Gynecologic cancer cell panel viability, ATPlite luminescence, 48 h; series mostly up to 57.5 µM; note: nearly all actives have a fitted effect of over 55% in size
Method in brief: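 Cell viability after 48 h drug treatment, ATPlite luminescence readout; five doses.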

SC27B = test: qHTS profiling for inhibitors of Plasmodium falciparum proliferation (AID 504749); note: nearly all actives have a fitted effect of over 60% in size; details: P. falciparum in erythrocytes, SYBR Green DNA, 72 h; series mostly up to 28.7 µM
Method in brief: (§3)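 Each compound contacts P. falciparum-infected red blood cells for 72 h at 37 C; lysis buffer (Tris, EDTA, saponin, Triton X, SYBR Green I) is added and fluorescence measured next morning; values normalized to controls.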

TAB109 = test: as above; details: P. falciparum in erythrocytes, SYBR Green DNA, 72 h; series mostly up to 28.7 µM
Method in brief: as §3

TAB113 = test: as above; details: P. falciparum in erythrocytes, SYBR Green DNA, 72 h; series mostly up to 28.7 µM
Method in brief: as §3

TAB165 = test: as above; details: P. falciparum in erythrocytes, SYBR Green DNA, 72 h; series mostly up to 28.7 µM
Method in brief: as §3

W2 = test: as above; details: P. falciparum in erythrocytes, SYBR Green DNA, 72 h; series mostly up to 28.7 µM
Method in brief: as §3

NIH3T3 [4] = test: qHTS assay to identify novel small-molecules to repurpose for Merkel cell carcinoma treatment (AID 1296009); details: MCC and control cell lines, CellTiter-Glo viability, 72 h; at 44.8 µM (top of the series) unless noted; note: nearly all actives have a fitted effect of over 60% in size
Method in brief: as §2

HEK293T = test: as above; details: MCC and control cell lines, CellTiter-Glo viability, 72 h; at 44.8 µM (top of the series) unless noted
Method in brief: as §2
Potency is the fitted concentration of half-maximal effect.

Cc1cccc(-c2[nH]ncc2-c2ccc3ncccc3n2)n1
inactive: max response (CRL-7250) -2.02% | max response (HEK293) -26.8% | outcome (HaCat [1]) | max response (KB-3-1) -11.3% | max response (NIH3T3 [2]) -18.1% | outcome (HACAT [3]) | Potency (MCC-13) | Potency (MCC-26) | Potency (MKL-1) | Potency (MKL-2) | Potency (UISO)

CC1Cc2ccccc2N1NC(=O)c1ccc(Cl)c(S(N)(=O)=O)c1 (centres undefined)
inactive: max response (CRL-7250) -6.14% and 4.23% | max response (HEK293) 0.791% and 0.879% | max response (HaCat [1]) -11.1% | outcome (HaCat [1]) | max response (KB-3-1) -19.1% and -17.8% and -4.71% | max response (NIH3T3 [2]) 3.24% and 4.11% | outcome (HACAT [3]) | Potency (MCC-13) | Potency (MKL-1) | Potency (MKL-2) | Potency (UISO) | Potency (WaGa) | Potency (C33A)

COc1cc(OC)c(C(=O)CCCN2CCCC2)c(OC)c1
inactive: Potency (SC27B) | Potency (TAB109) | Potency (TAB113) | Potency (TAB165) | Potency (W2) | outcome (CRL-7250) | max response (HEK293) -1.67% and -16.3% | max response (HaCat [1]) 4.83% and -3.89% | max response (KB-3-1) -2.3% and 3.48% | max response (NIH3T3 [2]) -4.19% | outcome (NIH3T3 [2]) | Potency (MCC-13) | Potency (MCC-26) | Potency (MKL-1) | Potency (MKL-2) | outcome (NIH3T3 [4]) | Potency (UISO) | Potency (WaGa) | Potency (C33A)

NC(=O)Cc1cccc(C(=O)c2ccccc2)c1N
inactive: max response (CRL-7250) -2.24% and -8.84% | max response (HEK293) -0.043% and -1.4% | max response (HaCat [1]) -6.4% | outcome (HaCat [1]) | max response (NIH3T3 [2]) 1.53% and -19% | outcome (HACAT [3]) | Potency (MCC-13) | Potency (MKL-1) | Potency (MKL-2) | Potency (UISO) | Potency (WaGa) | Potency (C33A)

CC1(C)NC(=O)N(c2ccc([N+](=O)[O-])c(C(F)(F)F)c2)C1=O
inactive: Potency (SC27B) | Potency (TAB109) | Potency (TAB113) | Potency (TAB165) | Potency (W2) | max response (CRL-7250) -12.3% | max response (HEK293) -29% | max response (HaCat [1]) -0.412% | outcome (HaCat [1]) | max response (KB-3-1) 2.37% and -24.9% | max response (NIH3T3 [2]) -6.23% and -0.388% | outcome (HACAT [3]) | Potency (MCC-13) | Potency (MCC-26) | Potency (MKL-1) | Potency (MKL-2) | Potency (UISO) | Potency (WaGa) | Potency (C33A)

c1ccc2[nH]c(-c3cscn3)nc2c1
inactive: Potency (SC27B) | Potency (TAB109) | Potency (TAB113) | Potency (TAB165) | Potency (W2) | max response (CRL-7250) -2.24% and 4.16% | max response (HEK293) -22.6% and -4.05% | max response (HaCat [1]) -3.12% | outcome (HaCat [1]) | max response (KB-3-1) -14.9% and 2.26% | max response (NIH3T3 [2]) 2.11% and -9.05% | outcome (HACAT [3]) | Potency (MCC-13) | Potency (MCC-26) | Potency (MKL-1) | Potency (MKL-2) | Potency (UISO) | Potency (WaGa) | Potency (C33A)

CCCCc1ccc2nc(NC(=O)OC)[nH]c2c1
active: Potency (CRL-7250) 469 nM and 266 nM | Potency (HEK293) 14.8 nM and 188 nM | Potency (KB-3-1) 0.0235 µM | Potency (NIH3T3 [2]) 0.0166 µM | Potency (MCC-13) 296 nM and 53.1 nM | Potency (C33A) 0.794 µM
inactive: Potency (SC27B) | Potency (TAB109) | Potency (TAB113) | Potency (TAB165) | Potency (W2) | max response (HaCat [1]) 3.13% | outcome (HaCat [1]) | outcome (HACAT [3])

CCOC(=O)c1c(C)n(C)c2ccc(O)cc12
inactive: Potency (SC27B) | Potency (TAB109) | Potency (TAB113) | Potency (TAB165) | Potency (W2) | max response (CRL-7250) 3.97% and 0.808% | max response (HEK293) 0.41% and 2.4% | max response (HaCat [1]) 4.97% | outcome (HaCat [1]) | max response (KB-3-1) -7.66% and 1.23% | max response (NIH3T3 [2]) -5.37% | outcome (NIH3T3 [2]) | outcome (HACAT [3]) | Potency (MCC-13) | Potency (MKL-1) | Potency (MKL-2) | outcome (NIH3T3 [4]) | Potency (UISO) | Potency (WaGa) | Potency (C33A)

Cc1ccc(NC(=O)c2ccc(CN3CCN(C)CC3)cc2)cc1Nc1nccc(-c2cccnc2)n1
inactive: max response (CRL-7250) -2.19% | outcome (HaCat [1]) | max response (KB-3-1) -0.677% and -9.97% and -10.5% | max response (NIH3T3 [2]) -15.2% | outcome (NIH3T3 [2]) | outcome (HACAT [3]) | Potency (MCC-13) | Potency (MKL-1) | Potency (MKL-2) | outcome (NIH3T3 [4]) | Potency (UISO) | Potency (WaGa) | Potency (C33A)
active: Potency (TAB109) 10 µM | Potency (TAB113) 12.6 µM | Potency (TAB165) 11.2 µM | Potency (W2) 6.01 µM | Potency (HEK293) 18.7 µM and 21.1 µM and 11.6 µM

CCOc1cc(CC(=O)N[C@@H](CC(C)C)c2ccccc2N2CCCCC2)ccc1C(=O)O
inactive: Potency (SC27B) | Potency (TAB109) | Potency (TAB113) | Potency (TAB165) | Potency (W2) | outcome (CRL-7250) | outcome (HEK293) | outcome (HaCat [1]) | max response (KB-3-1) 4.6% | outcome (KB-3-1) | max response (NIH3T3 [2]) 4.08% | outcome (HACAT [3]) | outcome (HEK293T) | Potency (MCC-13) | Potency (MCC-26) | Potency (MKL-1) | Potency (MKL-2) | Potency (UISO) | Potency (WaGa)
